# Assay results as given in PubChem BioAssay (Tox21).
# A number with no mark means an inactive call. Results filed as inconclusive are left out. Entries that show only a call come without a potency. Calls of active or inactive are those of the source. Unless noted, the call rests on the fitted dose curve; in most records, active means well fitted curve in the direction sought with a large enough effect in the repeat runs; inconclusive means weak or mixed curves; inactive means no such curve, though single readings can be large; an effect the other way counts as inactive or inconclusive.
# How the values were obtained:
# [1] = qHTS assay to identify small molecule antagonists of the glucocorticoid receptor (GR) signaling pathway - cell viability counter screen (AID 720693); further: nearly all actives have a fitted effect of over 55% in size
# [2] = qHTS assay for identifying genotoxic compounds that show differential cytotoxicity against isogenic chicken DT40 cell lines with known DNA damage response pathways - wild type cell line (AID 743012); further: nearly all actives have a fitted effect of over 60% in size; further: potency means the concentration at half of the fitted maximal effect
# Method in brief: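 300 wt DT40 cells/well; cpd (DMSO) pintool-transferred after ~0.5 h at 37 C/5% CO2; 40 h incubation; CellTiter-Glo added, 30 min RT; luminescence read.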
# [3] = qHTS assay for identifying genotoxic compounds that show differential cytotoxicity against isogenic chicken DT40 cell lines with known DNA damage response pathways - Rev3 mutant cell line (AID 743014); further: nearly all actives have a fitted effect of over 55% in size; further: potency means the concentration at half of the fitted maximal effect
# [4] = qHTS assay for identifying genotoxic compounds that show differential cytotoxicity against isogenic chicken DT40 cell lines with known DNA damage response pathways - Rad54/Ku70 mutant cell line (AID 743015); further: nearly all actives have a fitted effect of over 60% in size; further: potency means the concentration at half of the fitted maximal effect
# [5] = qHTS assay to identify small molecule antagonists of the androgen receptor (AR) signaling pathway using the MDA cell line - cell viability counter screen (AID 743041; further: nearly all actives have a fitted effect of over 45% in size)
# Method in brief: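 Compound exposure lasted 16 h at 37C in MDA-kb2 AR-luc cells stimulated with R1881. Protease-based CellTiter-Fluor reagent was applied for the final 30 min and fluorescence measured.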
# [6] = qHTS assay to identify small molecule antagonists of the thyroid receptor (TR) signaling pathway (AID 743065); further: nearly all actives have a fitted effect of over 55% in size; further: potency means the concentration at half of the fitted maximal effect; on activity, negative = inhibition: series mostly up to about 70 µM
# Method in brief: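 GH3.TRE-Luc rat pituitary cells (two TREs driving luciferase) were dosed with compound, then stimulated with 1 nM T3 (final) for 23.5 h at 37 C. ONE-Glo luminescence was the read-out, with CellTiter-Fluor fluorescence as the cytotoxicity counter-screen.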
# [7] = test system: thyroid hormone receptor (rat, GH3 cells); assay: qHTS assay to identify small molecule agonists of the thyroid receptor (TR) signaling pathway (AID 743066; calls by dose curve)
# [8] = target: Estrogen receptor (Homo sapiens) (UniProt P03372); assay: qHTS assay to identify small molecule antagonists of the estrogen receptor alpha (ER-alpha) signaling pathway (AID 743069; active means well fitted curve in the direction sought with a large enough effect in the signal ratio in the repeat runs, not every such curve was filed as active; the % refers to the signal ratio)
# Method in brief: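 In this cell-based reporter format, GripTite HEK293 cells harbouring ER-alpha-UAS-bla were grown overnight with 2% charcoal-stripped FBS, dosed with DMSO-dissolved compounds, then challenged with 17beta-estradiol. After 18 hr at 37C, beta-lactamase activity was detected by FRET fluorescence.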
# [9] = qHTS assay to identify small molecule antagonists of the estrogen receptor alpha (ER-alpha) signaling pathway - cell viability counter screen (AID 743074; calls by dose curve; further: nearly all actives have a fitted effect of over 45% in size)
# [10] = target: Estrogen receptor (Homo sapiens) (UniProt P03372); assay: qHTS assay to identify small molecule agonists of the estrogen receptor alpha (ER-alpha) signaling pathway (AID 743075; calls by dose curve)
# [11] = target: Estrogen receptor (Homo sapiens) (UniProt P03372); assay: qHTS assay to identify small molecule agonists of the estrogen receptor alpha (ER-alpha) signaling pathway using the BG1 cell line (AID 743079); further: nearly all actives have a fitted effect of over 20% in size; further: potency means the concentration at half of the fitted maximal effect
# [12] = qHTS assay to identify small molecule antagonists of the estrogen receptor alpha (ER-alpha) signaling pathway using the BG1 cell line - cell viability counter screen (AID 743081);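 further: compound given together with 17beta-estradiol as the ER stimulus; series mostly up to about 70 µM; nearly all actives have a fitted effect of over 45% in size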
# Aromatase (Homo sapiens) = Aromatase (Homo sapiens) (UniProt P11511); assay: qHTS assay to identify aromatase inhibitors (AID 743083); further: series mostly up to about 70 µM; nearly all actives have a fitted effect of over 55% in size
# [13] = qHTS assay to identify small molecule antagonists of the thyroid receptor (TR) signaling pathway - cell viability counter screen (AID 743064); further: nearly all actives have a fitted effect of over 50% in size
# Method in brief: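 In rat pituitary GH3.TRE-Luc reporter cells co-exposed to compound and 1 nM T3 for 23.5 h, cytotoxicity was assessed with CellTiter-Fluor in the same wells, read by fluorescence.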
# [14] = qHTS assay to identify small molecule antagonists of the estrogen receptor alpha (ER-alpha) signaling pathway using the BG1 cell line (AID 743080; calls by dose curve;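 further: BG1 cells stimulated with 17beta-estradiol alongside compound; series mostly up to about 70 µM; nearly all actives have a fitted effect of over 25% in size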)
# Method in brief: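 BG1Luc4E2, endogenous ER-alpha, 4xERE-luc; 5 d charcoal-stripped FBS, phenol red free; 24 h plating; cpd + 17beta-estradiol 21.5 h, 37 C/5% CO2; CellTiter-Fluor viability 30 min, then ONE-Glo luciferase 30 min RT.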
# [15] = qHTS assay to identify small molecule antagonists of the androgen receptor (AR) signaling pathway - cell viability counter screen (AID 743033; further: nearly all actives have a fitted effect of over 45% in size)
# [16] = target: Androgen receptor (Homo sapiens) (UniProt P10275); assay: qHTS assay to identify small molecule antagonists of the androgen receptor (AR) signaling pathway (AID 743035; active means well fitted inhibition curve with a large enough effect in the signal ratio in the repeat runs, not every such curve was filed as active; the % refers to the signal ratio)
# Method in brief: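 In this cell-based reporter screen, compounds were tested in concentration series against R1881-activated HEK293 cells expressing beta-lactamase under UAS control; after 16 h at 37C, FRET substrate was added and fluorescence read 2 h later.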
# [17] = target: Androgen receptor (Homo sapiens) (UniProt P10275); assay: qHTS assay to identify small molecule agonists of the androgen receptor (AR) signaling pathway (AID 743036; active means well fitted activation curve with a large enough effect in the signal ratio in the repeat runs, with a control signal flat, not every such curve was filed as active; the % refers to the signal ratio)
# Method in brief: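 Cell-based FRET reporter assay: HEK293 line with a UAS-beta-lactamase construct, compounds added in DMSO, 16 h exposure at 37C, then 2 h substrate step at room temperature and fluorescence intensity read.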
# [18] = target: Androgen receptor (Homo sapiens) (UniProt P10275); assay: qHTS assay to identify small molecule agonists of the androgen receptor (AR) signaling pathway using the MDA cell line (AID 743040; further: nearly all actives have a fitted effect of over 20% in size)
# Method in brief: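 Testing was done with the MDA-kb2 AR-luc line, a human breast carcinoma stably transfected with MMTV-luciferase containing AR and GR response elements. Cells were exposed 16 h at 37C before ONE-Glo luminescence detection.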
# [19] = target: Androgen receptor (Homo sapiens) (UniProt P10275); assay: qHTS assay to identify small molecule antagonists of the androgen receptor (AR) signaling pathway using the MDA cell line (AID 743042; further: nearly all actives have a fitted effect of over 55% in size)
# Method in brief: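 MDA-kb2 breast carcinoma cells carrying MMTV-luciferase (AR/GR responsive) were co-treated with compounds and the agonist R1881 for 16 h at 37C. Inhibition read as ONE-Glo luminescence; CellTiter-Fluor fluorescence measured in parallel for cytotoxicity.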
# Aromatase (Homo sapiens), sequence (P11511 whole entry, looked up): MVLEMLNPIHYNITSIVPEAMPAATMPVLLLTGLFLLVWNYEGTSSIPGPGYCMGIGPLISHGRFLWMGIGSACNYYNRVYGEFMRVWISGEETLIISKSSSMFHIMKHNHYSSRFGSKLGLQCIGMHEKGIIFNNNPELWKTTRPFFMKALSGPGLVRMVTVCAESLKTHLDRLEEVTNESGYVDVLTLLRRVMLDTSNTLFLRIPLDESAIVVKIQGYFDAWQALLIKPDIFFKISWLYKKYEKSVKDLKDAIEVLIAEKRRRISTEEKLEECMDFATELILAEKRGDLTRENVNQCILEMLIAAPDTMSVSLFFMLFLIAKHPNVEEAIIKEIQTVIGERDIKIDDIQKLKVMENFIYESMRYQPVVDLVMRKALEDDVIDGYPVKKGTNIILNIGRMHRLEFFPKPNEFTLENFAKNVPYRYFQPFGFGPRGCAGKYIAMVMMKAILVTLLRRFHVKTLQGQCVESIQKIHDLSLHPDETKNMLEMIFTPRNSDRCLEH
# Androgen receptor (Homo sapiens), sequence (P10275 whole entry, looked up): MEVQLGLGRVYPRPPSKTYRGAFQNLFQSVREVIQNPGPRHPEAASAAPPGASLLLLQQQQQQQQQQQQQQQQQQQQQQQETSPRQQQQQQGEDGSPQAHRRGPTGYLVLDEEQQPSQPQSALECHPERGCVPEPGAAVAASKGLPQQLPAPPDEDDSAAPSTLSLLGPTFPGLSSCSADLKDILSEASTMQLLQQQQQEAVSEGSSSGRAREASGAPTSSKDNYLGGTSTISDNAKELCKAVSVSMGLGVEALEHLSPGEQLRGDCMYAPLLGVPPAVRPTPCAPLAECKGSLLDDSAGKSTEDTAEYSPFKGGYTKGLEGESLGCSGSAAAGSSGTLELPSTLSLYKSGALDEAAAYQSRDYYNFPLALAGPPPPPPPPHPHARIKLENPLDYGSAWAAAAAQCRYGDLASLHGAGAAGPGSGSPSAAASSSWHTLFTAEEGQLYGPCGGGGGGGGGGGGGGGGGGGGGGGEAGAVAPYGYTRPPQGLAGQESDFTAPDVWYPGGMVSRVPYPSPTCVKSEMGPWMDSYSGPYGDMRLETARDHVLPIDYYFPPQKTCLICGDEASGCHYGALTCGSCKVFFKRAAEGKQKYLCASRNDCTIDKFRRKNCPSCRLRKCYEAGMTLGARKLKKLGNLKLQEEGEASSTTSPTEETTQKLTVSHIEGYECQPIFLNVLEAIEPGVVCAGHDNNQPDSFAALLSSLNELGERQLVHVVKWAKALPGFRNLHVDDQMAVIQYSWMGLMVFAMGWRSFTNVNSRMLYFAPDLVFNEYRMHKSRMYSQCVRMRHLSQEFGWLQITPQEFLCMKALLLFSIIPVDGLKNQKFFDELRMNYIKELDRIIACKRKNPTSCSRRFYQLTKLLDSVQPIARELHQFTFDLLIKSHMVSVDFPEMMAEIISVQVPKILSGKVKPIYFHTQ
# Estrogen receptor (Homo sapiens), sequence (P03372 whole entry, looked up): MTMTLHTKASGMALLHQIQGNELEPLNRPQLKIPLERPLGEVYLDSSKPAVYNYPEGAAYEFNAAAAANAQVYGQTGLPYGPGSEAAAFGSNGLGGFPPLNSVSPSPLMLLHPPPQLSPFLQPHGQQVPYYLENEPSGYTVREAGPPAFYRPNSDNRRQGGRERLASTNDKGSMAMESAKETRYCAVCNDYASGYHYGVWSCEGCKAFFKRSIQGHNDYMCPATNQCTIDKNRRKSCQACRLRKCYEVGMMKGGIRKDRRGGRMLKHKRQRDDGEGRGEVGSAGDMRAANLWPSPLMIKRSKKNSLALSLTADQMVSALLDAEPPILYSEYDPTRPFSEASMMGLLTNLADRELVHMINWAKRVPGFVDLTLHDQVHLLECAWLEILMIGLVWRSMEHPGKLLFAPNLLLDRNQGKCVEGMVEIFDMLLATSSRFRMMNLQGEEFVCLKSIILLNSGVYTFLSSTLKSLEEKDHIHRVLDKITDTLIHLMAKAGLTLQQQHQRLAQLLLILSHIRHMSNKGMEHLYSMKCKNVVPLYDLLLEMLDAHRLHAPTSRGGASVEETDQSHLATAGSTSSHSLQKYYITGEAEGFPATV
smiles,measurement,setting,value
C1=COCCC1,Potency,[1],inactive
same,Potency,[2],inactive
same,Potency,[3],inactive
same,Potency,[4],inactive
same,Potency,[5],inactive
same,Potency,[6],inactive
same,outcome,[7],inactive
same,Potency,[8],inactive
same,outcome,[9],inactive
same,Potency,[10],inactive
same,Potency,[11],inactive
same,Potency,[12],inactive
same,Potency,Aromatase (Homo sapiens),inactive
Cc1c(Nc2ncccc2C(=O)O)cccc1C(F)(F)F,Potency,[1],inactive
same,Potency,[2],12.7 µM (active)
same,Potency,[3],inactive
same,Potency,[4],11.4 µM (active)
same,Potency,[5],inactive
same,Potency,[6],2.85 µM (active)
same,outcome,[7],inactive
same,outcome,[9],inactive
same,Potency,[12],inactive
CC(C)CCCCCCCOC(=O)c1ccc(C(=O)OCCCCCCCC(C)C)c(C(=O)OCCCCCCCC(C)C)c1,Potency,[1],inactive
same,Potency,[2],inactive
same,Potency,[3],inactive
same,Potency,[4],inactive
same,Potency,[5],inactive
same,Potency,[13],inactive
same,Potency,[6],inactive
same,outcome,[7],inactive
same,outcome,[9],inactive
same,Potency,[12],inactive
same,Potency,Aromatase (Homo sapiens),inactive
Cc1ccc(S(=O)(=O)NC(=O)NC2CCCC2)cc1,Potency,[1],inactive
same,Potency,[2],inactive
same,Potency,[3],inactive
same,Potency,[4],inactive
same,Potency,[5],inactive
same,Potency,[13],inactive
same,Potency,[6],inactive
same,outcome,[7],inactive
same,outcome,[9],inactive
same,Potency,[12],inactive
same,Potency,Aromatase (Homo sapiens),inactive
O=[N+]([O-])c1cccc(I)c1,Potency,[1],inactive
same,Potency,[2],inactive
same,Potency,[3],inactive
same,Potency,[4],inactive
same,Potency,[5],inactive
same,Potency,[13],inactive
same,Potency,[6],inactive
same,outcome,[7],inactive
same,Potency,[8],inactive
same,outcome,[9],inactive
same,Potency,[10],inactive
same,Potency,[11],inactive
same,Potency,[14],inactive
same,Potency,[12],inactive
same,Potency,Aromatase (Homo sapiens),inactive
CC(C)=CCC[C@H](C)CCO,Potency,[1],inactive
same,Potency,[2],54.5 µM (active)
same,Potency,[3],48.6 µM (active)
same,Potency,[4],19.3 µM (active)
same,Potency,[5],inactive
same,Potency,[13],inactive
same,outcome,[7],inactive
same,Potency,[8],inactive
same,outcome,[9],inactive
same,Potency,[10],inactive
same,Potency,[11],inactive
same,Potency,[12],inactive
same,Potency,Aromatase (Homo sapiens),inactive
Cc1cc(C)n(CO)n1,Potency,[1],inactive
same,Potency,[2],inactive
same,Potency,[3],inactive
same,Potency,[4],inactive
same,Potency,[5],inactive
same,Potency,[13],inactive
same,Potency,[8],inactive
same,outcome,[9],inactive
same,Potency,[10],inactive
same,Potency,[11],inactive
same,Potency,[14],inactive
same,Potency,[12],inactive
same,Potency,Aromatase (Homo sapiens),inactive
Nc1cccc2c(=O)[nH][nH]c(=O)c12,Potency,[1],inactive
same,Potency,[2],inactive
same,Potency,[3],inactive
same,Potency,[4],inactive
same,Potency,[5],inactive
same,Potency,[13],inactive
same,outcome,[7],inactive
same,outcome,[9],inactive
same,Potency,[10],inactive
same,Potency,[11],inactive
same,Potency,[14],inactive
same,Potency,[12],inactive
same,Potency,Aromatase (Homo sapiens),inactive
C(/C=C/C=C/Nc1ccccc1)=Nc1ccccc1,Potency,[1],inactive
same,Potency,[2],inactive
same,Potency,[3],inactive
same,Potency,[5],inactive
same,Potency,[13],inactive
same,Potency,[8],inactive
same,outcome,[9],inactive
same,Potency,[10],inactive
same,Potency,[11],inactive
same,Potency,[14],inactive
same,Potency,[12],inactive
same,Potency,Aromatase (Homo sapiens),inactive
O=C(O)c1cc(C(=O)O)c(C(=O)O)cc1C(=O)O,Potency,[1],inactive
same,Potency,[3],inactive
same,Potency,[4],inactive
same,Potency,[15],inactive
same,Potency,[16],inactive
same,outcome,[17],inactive
same,outcome,[18],inactive
same,Potency,[5],inactive
same,Potency,[19],inactive
same,Potency,[13],inactive
same,Potency,[6],inactive
same,outcome,[7],inactive
same,Potency,[8],inactive
same,outcome,[9],inactive
same,Potency,[10],inactive
same,Potency,[11],inactive
same,Potency,[14],inactive
same,Potency,[12],inactive
same,Potency,Aromatase (Homo sapiens),inactive
C[C@@H](O)[C@H]1C(=O)N2C(C(=O)O)=C(S[C@@H]3CN[C@H](CNS(N)(=O)=O)C3)[C@H](C)[C@H]12,Potency,[1],inactive
same,Potency,[2],inactive
same,Potency,[4],inactive
same,Potency,[5],inactive
same,Potency,[13],inactive
same,outcome,[7],inactive
same,Potency,[8],inactive
same,outcome,[9],inactive
same,Potency,[10],inactive
same,Potency,[14],inactive
same,Potency,[12],inactive
same,Potency,Aromatase (Homo sapiens),inactive
CCC(CC)C(=O)O,Potency,[1],inactive
same,Potency,[3],inactive
same,Potency,[4],inactive
same,Potency,[5],inactive
same,Potency,[13],inactive
same,outcome,[7],inactive
same,outcome,[9],inactive
same,Potency,[10],inactive
same,Potency,[11],inactive
same,Potency,[14],inactive
same,Potency,[12],inactive
same,Potency,Aromatase (Homo sapiens),inactive
c1ccc(-c2ccc(-c3ccccc3)cc2)cc1,Potency,[1],inactive
same,Potency,[3],inactive
same,Potency,[4],inactive
same,Potency,[15],inactive
same,Potency,[5],inactive
same,Potency,[13],inactive
same,Potency,[6],inactive
same,outcome,[7],inactive
same,Potency,[8],inactive
same,outcome,[9],inactive
same,Potency,[10],inactive
same,Potency,[11],0.791 µM (active)
same,Potency,[12],inactive
Cc1nc(C)c(C)nc1C,Potency,[1],inactive
same,Potency,[3],inactive
same,Potency,[15],inactive
same,Potency,[16],inactive
same,outcome,[17],inactive
same,outcome,[18],inactive
same,Potency,[5],inactive
same,Potency,[19],inactive
same,Potency,[13],inactive
same,Potency,[6],inactive
same,outcome,[7],inactive
same,Potency,[8],inactive
same,outcome,[9],inactive
same,Potency,[10],inactive
same,Potency,[11],inactive
same,Potency,[14],inactive
same,Potency,[12],inactive
same,Potency,Aromatase (Homo sapiens),inactive
O=C(Cl)c1ccc(F)c(Cl)c1,Potency,[1],inactive
same,Potency,[3],inactive
same,Potency,[4],inactive
same,Potency,[15],inactive
same,Potency,[5],inactive
same,Potency,[13],inactive
same,Potency,[6],inactive
same,outcome,[7],inactive
same,Potency,[8],inactive
same,outcome,[9],inactive
same,Potency,[10],inactive
same,Potency,[14],inactive
same,Potency,[12],inactive
same,Potency,Aromatase (Homo sapiens),inactive
CCCCCCCCCCCCCCCCCCCl,"viability change, negative = cytotoxic",[1],-4.59% [at 7.04 µM]
same,"activity change, negative = cytotoxicity",[2],14.5% [at 8.52 µM]
same,"activity change, negative = cytotoxicity",[15],-8.37% [at 7.04 µM]
same,"viability change, negative = cytotoxic",[5],-1.19% [at 8.47 µM]
same,"activity, negative = inhibition",[6],15% [at 8.44 µM]
same,activation,[7],7.57% [at 8.08 µM]
same,"activity, negative = inhibition",[8],-5.29% [at 6.71 µM]
same,"activity, negative = cytotoxicity",[9],-22.2% [at 6.72 µM]
same,activation,[10],-1.63% [at 6.71 µM]
same,activation,[11],-11% [at 8.47 µM]
same,"activity change, negative = inhibition",[14],0.197% [at 8.47 µM]
same,"activity change, negative = cytotoxicity",[12],-0.138% [at 8.47 µM]
same,"activity, negative = inhibition",Aromatase (Homo sapiens),13.8% [at 8.47 µM]
CC(C)(C)NCC(O)COc1ccc(NC(=O)NC2CCCCC2)cc1 (centres undefined),Potency,[1],inactive
same,Potency,[2],29.8 µM (active)
same,Potency,[4],26.6 µM (active)
same,Potency,[15],inactive
same,Potency,[5],inactive
same,outcome,[7],inactive
same,Potency,[8],inactive
same,outcome,[9],inactive
same,Potency,[10],inactive
same,Potency,[12],inactive
same,Potency,Aromatase (Homo sapiens),inactive
CCOC(=O)CC(O)(CC(=O)OCC)C(=O)OCC,Potency,[1],inactive
same,Potency,[2],inactive
same,Potency,[5],inactive
same,Potency,[6],inactive
same,outcome,[7],inactive
same,Potency,[8],inactive
same,outcome,[9],inactive
same,Potency,[10],inactive
same,Potency,[11],inactive
same,Potency,[14],inactive
same,Potency,[12],inactive
same,Potency,Aromatase (Homo sapiens),inactive
C=CC(C)(O)CC/C=C(/C)CCC=C(C)C (centres undefined),Potency,[1],inactive
same,Potency,[3],54.5 µM (active)
same,Potency,[4],61.1 µM (active)
same,Potency,[15],inactive
same,Potency,[5],inactive
same,Potency,[13],inactive
same,Potency,[6],inactive
same,outcome,[7],inactive
same,outcome,[9],inactive
same,Potency,[12],inactive
